Hit rate of the full screen: of about 1,300 compounds, about 40 (3%) were called active. Cut-off read from the data, not from the text of the source: active = inhibition above about 30%; inactive = the rest. The entries come from a sample that favours actives as a whole.

Sequence of fMet-Leu-Phe receptor (Homo sapiens) (P21462 whole entry, looked up): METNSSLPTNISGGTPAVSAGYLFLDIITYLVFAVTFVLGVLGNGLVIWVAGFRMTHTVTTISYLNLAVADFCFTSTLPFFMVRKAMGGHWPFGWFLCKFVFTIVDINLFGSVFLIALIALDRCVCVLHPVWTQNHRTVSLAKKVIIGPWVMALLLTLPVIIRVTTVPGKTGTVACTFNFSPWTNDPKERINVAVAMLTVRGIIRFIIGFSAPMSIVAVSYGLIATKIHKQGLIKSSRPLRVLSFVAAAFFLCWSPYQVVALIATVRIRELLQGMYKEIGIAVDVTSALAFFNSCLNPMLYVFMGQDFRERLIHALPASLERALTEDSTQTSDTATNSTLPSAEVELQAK

This experiment concerns the target fMet-Leu-Phe receptor (Homo sapiens) (UniProt P21462). The experiment in a line: FPR1 fluorescent ligand binding inhibitors, primary screen, cell-based, flow cytometry, SAR analysis (AID 722). The settings on record: FPR-expressing cells, stronger effect = higher value, concentration not given here.
For `Cc1onc(-c2c(Cl)cccc2Cl)c1C(=O)N1CCC(C)CC1`, the inhibition was 5.9% (inactive).

For the compound `COCCCN1C(=O)C(=O)/C(=C(/O)c2ccc(C)cc2)C1c1ccc(C(C)C)cc1` (configuration not stated), the inhibition was 2.7% (inactive). On to `O=C(C1=C(O)C(=O)N(CCCn2ccnc2)C1c1ccc(Cl)cc1Cl)c1ccco1` (configuration not stated), for which the inhibition is 1.7% (inactive).

As to `COc1ccc(/C(O)=C2/C(=O)C(=O)N(CCCn3ccnc3)C2c2cccc(OC)c2)cc1` (configuration not stated), the inhibition was -6.1% (inactive). The result for `O=C1CC(c2cccc(Cl)c2)C2=C(CC(c3cccs3)CC2=O)N1` (configuration not stated) reads 10.4% (inactive); that for `COc1ccc(/C(O)=C2/C(=O)C(=O)N(CCc3c[nH]c4ccccc34)C2c2ccc(C(C)C)cc2)cc1` (configuration not stated), 43.8% (active); that for `COc1ccc(C2C(C(=O)c3cccs3)=C(O)C(=O)N2CCCn2ccnc2)cc1` (configuration not stated), 42.2% (active). The same measure for `COc1ccccc1CN1C(=O)c2nccnc2C1=O`: 1.8% (inactive); for `COCCCN1C(=O)C(=O)/C(=C(/O)c2ccccc2)C1c1ccc(Cl)cc1` (configuration not stated): 0.5% (inactive); for `COc1cccc(C2/C(=C(\O)c3ccc(F)cc3)C(=O)C(=O)N2Cc2cccnc2)c1` (configuration not stated): 1% (inactive). The result for `O=C1CSC(c2cccc(F)c2)N1c1c(F)cccc1F` (configuration not stated) reads 0.4% (inactive); that for `COc1ccc(C2C(C(=O)c3ccco3)=C(O)C(=O)N2CCN2CCOCC2)c(OC)c1` (configuration not stated), 49.5% (active). With `CCCCCCOc1cccc(N2C(=O)C(=O)/C(=C(\O)c3ccccc3)C2c2ccc(C(C)C)cc2)c1` (configuration not stated), the inhibition is -11.9% (inactive).

On to `CCOC(=O)c1c(NC(=O)c2cccc(F)c2)sc2c1CCCC2`, for which the inhibition is -4% (inactive). The same measure for `CCc1c(C)nc2c(-c3ccccc3OC)c(C)[nH]n2c1=O`: 5.5% (inactive).

Turning to `O=C1C(=O)N(CCCN2CCOCC2)C(c2cccnc2)/C1=C(\O)c1ccccc1` (configuration not stated), the inhibition was -3.2% (inactive). The result for `CN1C(=O)C2(/C(=C(/O)c3ccc(F)cc3)C(=O)C(=O)N2CCN2CCOCC2)c2ccccc21` (configuration not stated) reads -6.9% (inactive); that for `O=C1C(=O)N(Cc2cccnc2)C(c2ccccc2Cl)/C1=C(\O)c1ccccc1` (configuration not stated), 1.8% (inactive). The result for `CCOC(=O)c1c(NC(=O)c2cc3ccccc3o2)sc2c1CCC(C)C2` (configuration not stated) reads -1.7% (inactive); that for `COc1cc(C2C(C(=O)c3cc4ccccc4o3)=C(O)C(=O)N2CCN(C)C)ccc1O` (configuration not stated), 88.7% (active). The same measure for `O=c1c2cccnc2n(Cc2ccccc2F)c(=O)n1Cc1cccs1`: -0.6% (inactive); for `COc1ccc(C2C(C(=O)c3cccs3)=C(O)C(=O)N2CCN2CCOCC2)c(OC)c1` (configuration not stated): 62% (active).

For the origin of these results see PubChem BioAssay AID722 (NMMLSC, 2007).
